In PubChem BioAssay (Tox21):
“And” between values parts separate entries of the source, which are not always exact repeats. Equal entries are not always repeated. Results filed as inconclusive are left out. A call without a number means that no potency is given here. Where a structure was tested more than once in an assay, its records may differ in their call. The source made the active and inactive calls. The call rests on the fitted dose curve; in most records, active means well fitted inhibition curve with a large enough effect in the repeat runs; inconclusive means weak or mixed curves; inactive means flat fitted curve, though single readings scatter.

experiment: qHTS assay to identify small molecule HDAC inhibitors (AID 1259364); conditions: HCT-116 HDAC-Glo I/II luminescence, 2 h; series mostly up to 92.4 µM; further: nearly all actives have a fitted effect of over 45% in size
From the text: U.S. Tox21 Program National Center for Advancing Translational Sciences [NCATS] NIH Chemical Genomics Center [NCGC] U.S. Environmental Protection Agency [EPA] National Institutes of Environmental Health Sciences [NIEHS] National Toxicology Program [NTP] U.S. Food and Drug Administration [FDA] Tox21 Assay Overview: Histone deacetylases (HDACs) are a group of epigenetic enzymes that regulate gene expression by histone deacetylation. HDACs are capable of introducing epigenetic modifications and such aberrations contribute to the onset and progression of several human diseases, thus making HDACs a popular therapeutic target. For identifying endogenous class I/II HDAC inhibitors a homogenous, luminogenic HDAC I/II cell based assay was used to measure the relative activity of class I and II HDACs from cells. Wild type HCT-116 cells were used to screen Tox21 libraries for identifying class I/II HDAC inhibitors.
Tox21 Assay Protocol Summary: HCT-116 cells were dispensed at 1,500 per well in 5uL of culture medium into white solid bottom 1536-well plates (Greiner Bio-One, Monroe, NC) using a Multidrop Combi (Thermo Scientific, Waltham, MA) dispenser. The assay plates were incubated at 37 C and 5% CO2 for an overnight, and then 23nL of compounds dissolved in DMSO and positive control were transferred using a Pintool station (Wako, San Diego, CA). The assay plates were incubated at 37C and 5% CO2 for 2hr. After compound treatment, 4uL of HDAC-Glo reagent (Promega Corporation, Madison, WI) was added to each well of the assay plates using Flying Reagent Dispenser (FRD, Aurora Discovery, San Diego, CA) and incubated the assay plates at room temperature for 30min. The luminescence signal was quantified using a ViewLux plate reader (Perkin Elmer, Shelton, CT).
Potency means the concentration at half of the fitted maximal effect.

| Compound | Potency |
| --- | --- |
| CC[N+]1(C)CCCC1 | inactive |
| CCCCCCCCCCn1cc[n+](C)c1 | inactive |
| CCNc1nc(Cl)nc(NCC)n1 | inactive |
| CCCCCCCCCCCCOS(=O)(=O)O | inactive |
| COCC(=O)N(c1c(C)cccc1C)C(C)C(=O)OC (stereo not given) | inactive |
| CCCC[n+]1cccc(C)c1 | inactive |
| COc1ccccc1N | inactive |
| Nc1ccc(-c2ccc(N)cc2)cc1 | inactive |
| Nc1ccccc1 | inactive |
| O=[N+]([O-])c1ccccc1O | inactive |
| CC(Cl)(Cl)C(=O)O | inactive |
| CCCC[N+]1(C)CCCC1 | inactive |
| CCCCn1cc[n+](C)c1 | inactive |
| C[C@]12CCC(=O)C=C1CC[C@@H]1[C@@H]2CC[C@]2(C)C(=O)CC[C@@H]12 | inactive |
| Cc1cc(-c2ccc(N)c(C)c2)ccc1N | 48.4 µM (active) |
| O=[N+]([O-])O | inactive |
| CNC | inactive |
| C=CCOC(Cn1ccnc1)c1ccc(Cl)cc1Cl (stereo not given) | inactive |
| COP(=O)(OC)OC=C(Cl)Cl | inactive |
| O=C(O)C(Cl)(Cl)Cl | inactive |

| Compound | Potency |
| --- | --- |
| O=P1(N(CCCl)CCCl)NCCCO1 (stereo not given) | inactive |
| Oc1ccccc1-c1ccccc1 | inactive |
| CN(C)[C@@H]1C(=O)C(C(N)=O)=C(O)[C@@]2(O)C(=O)C3=C(O)c4c(O)cccc4[C@@](C)(O)[C@H]3[C@H](O)[C@@H]12 | inactive |
| CCC[N+]1(C)CCCC1 | inactive |
| Cc1cc(Cl)ccc1N | inactive |
| CC[n+]1ccccc1 | inactive |
| Oc1cccc2cccnc12 | inactive |
| Nc1ccc(Cl)cc1 | inactive and 27.8 µM (active) |
| CCCCCCCCCCCCCCCCn1cc[n+](C)c1 | inactive |
| O=S(=O)(O)O | inactive |
| CC[N+](CC)(CC)CC | inactive |
| CCCC[n+]1ccc(C)cc1 | inactive |
| CCn1cc[n+](C)c1C | inactive |
| CCCCCCCCCCCCn1cc[n+](C)c1 | inactive |
| COP(=O)(OC)C(O)C(Cl)(Cl)Cl (stereo not given) | inactive |
| CCC[N+]1(C)CCCCC1 | inactive |
| C1CCC(NC2CCCCC2)CC1 | inactive |
| CCCCCCCCCCCC(=O)O | inactive |
| CC(=O)O | inactive |
| CCCCCC[n+]1ccccc1 | inactive |
